Source: PubChem
VP16 counter: VP16 counterscreen qHTS for inhibitors of ROR gamma transcriptional activity; Drosophila S2 Gal4-VP16 UAS-luciferase, luminescence, 20 h; Potency, µM (doses to about 53.6 µM), inactives show at the highest dose activity, negative = inhibition, usual class: inhibitors; hit rate 3.5% among 310,000;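 note: Gal4-VP16 expression switched on by copper sulfate through the metallothionein promoter; nearly all actives have a fitted effect of over 50% in size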
DT40 TDP1 no CPT: qHTS for Inhibitors of human tyrosyl-DNA phosphodiesterase 1 (TDP1): qHTS in cells in absence of CPT; DT40 Tdp1-/- hTDP1 cells, no CPT, ATP luminescence, 48 h; Potency, µM (doses to about 46.2 µM), for the others: top-dose activity change, negative = growth inhibition, usual class: inhibitors; hit rate 15% among 420,000; note: nearly all actives have a fitted effect of over 55% in size
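Compound effects on proliferation are scored in DT40 Tdp1-/-;hTDP1 cells in the absence of CPT. ATP levels (CellTiter-Glo luminescence) are recorded after a ≥48 hr, 37 °C incubation.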
DT40 TDP1 CPT: qHTS for Inhibitors of human tyrosyl-DNA phosphodiesterase 1 (TDP1): qHTS in cells in presence of CPT; chicken DT40 Tdp1-/-;hTDP1 cells + 20 nM CPT, ATP luminescence, 48 h; Potency, µM (doses to about 46.2 µM), for inactives: at the highest dose activity change, negative = growth inhibition, actives largely listed as inhibitors; hit rate 12% among 420,000; AID 686979, 2013; note: nearly all actives have a fitted effect of over 55% in size
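Cell growth measured by CellTiter-Glo luminescence after a minimum 48 h, 37 C compound exposure with 20 nM CPT in Tdp1-knockout DT40 cells stably expressing hTDP1, seeded 400/well; qHTS titration format.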
RORg inh: qHTS for inhibitors of ROR gamma transcriptional activity. Nuclear receptor ROR-gamma (Mus musculus), P51450. Potency, µM (doses to about 53.6 µM), inactives show top-dose activity change, negative = inhibition, hits mostly inhibitors. hit rate 5.4% among 310,000. Drosophila S2 Gal4-RORgamma UAS-luciferase reporter, 20 h. AID 2551, 2010; note: nearly all actives have a fitted effect of over 60% in size
Target sequence (P51450 whole entry, looked up, the tested form may be a part): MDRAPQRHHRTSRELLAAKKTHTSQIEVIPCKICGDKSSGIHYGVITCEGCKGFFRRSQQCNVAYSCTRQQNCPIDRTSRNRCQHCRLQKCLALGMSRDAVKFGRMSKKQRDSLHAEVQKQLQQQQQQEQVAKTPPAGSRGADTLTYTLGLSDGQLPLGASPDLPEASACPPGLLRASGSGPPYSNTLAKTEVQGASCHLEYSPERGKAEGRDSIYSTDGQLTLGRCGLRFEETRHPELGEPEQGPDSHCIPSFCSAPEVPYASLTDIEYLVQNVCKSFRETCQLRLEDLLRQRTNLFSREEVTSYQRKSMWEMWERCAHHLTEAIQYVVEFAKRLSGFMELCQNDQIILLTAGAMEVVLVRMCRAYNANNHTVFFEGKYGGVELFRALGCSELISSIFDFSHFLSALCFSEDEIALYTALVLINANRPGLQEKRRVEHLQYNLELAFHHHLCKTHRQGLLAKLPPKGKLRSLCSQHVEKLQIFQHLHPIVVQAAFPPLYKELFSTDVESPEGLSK
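Drosophila Schneider cells stably carrying a metallothionein-driven Gal4 DBD–ROR gamma fusion and a UAS-Photinus luciferase reporter were exposed to compound for 1 hr, then induced with copper sulfate (700 uM final) for 20 hr at ambient temperature before luminescence reading.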
ELG1 repair inh: qHTS screen for small molecules that inhibit ELG1-dependent DNA repair in human embryonic kidney (HEK293T) cells expressing luciferase-tagged ELG1. HEK293T ELG1-luciferase reporter, luminescence, 16 h; DNA damage induced by 5-fluorouridine. Potency, µM (top dose mostly 46.1 µM), without a hit: at the highest dose activity change, negative = inhibition, hits mostly inhibitors. hit rate 2.3% among 330,000. AID 504467, 2011; note: nearly all actives have a fitted effect of over 55% in size
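Cells (2,000 per well) received 5-fluorouridine plus test compound or DMSO and were incubated 16 hr at 37 °C, 5% CO2. Luciferase activity was read by luminescence 30 min after ONE-Glo addition; signal suppression marked inhibition of damage-induced ELG1 function.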
12-LOX inh: Primary qHTS assay for inhibitors of human arachidonate 12S-lipoxygenase (ALOX12): Round 2. Polyunsaturated fatty acid lipoxygenase ALOX12 (Homo sapiens), P18054. purified 12hLO, xylenol orange hydroperoxide absorbance. Potency, µM (highest dose often 108 µM), without a hit: at the top dose activity change, negative = inhibition, most hits filed as inhibitors. hit rate 1.1% among 580,000. AID 1671190, 2021
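Purified human 12hLO at 150 nM in 25 mM Hepes, 0.01% Triton X-100, pH 7.0, preincubated 15 min at room temperature with compound. Reaction started with 40 uM arachidonic acid, 30 min at room temperature. Hydroperoxide measured by Fe-xylenol orange, 573/405 nm absorbance ratio.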
* hit, by the source's call; ? = inconclusive; · = no result given; [ ] = remark or other dose. Compounds with a hit are over-represented: about 15% of the library has one in this group of screens. Calls come from the whole dose curve; as a rule, active = well fitted curve in the direction sought with a large enough effect; inconclusive = small, poorly fitted or top-dose-only effect, or another doubt; inactive = no such curve, though single readings can be large; an effect the other way counts as inactive or inconclusive. % is set by controls: 0 for no effect and ±100 for the full control effect; potency is the fitted concentration of half-maximal effect.

SMILES	VP16 counter	DT40 TDP1 no CPT	DT40 TDP1 CPT	RORg inh	ELG1 repair inh	12-LOX inh
O=C(c1ccccc1)N1CC2(Cc3ccccc3NC2=O)C1	·	·	·	·	·	0%[12.5 µM]
COCC(C)NC(=O)NC1(C(F)(F)F)Oc2ccc(Cl)cc2O1 (centres undefined)	11µM*	13µM*	13µM*	10µM*	-2%	-25%
CCN1CCN(c2cc(C(=O)O)c3cc(NC(=O)C(C)C)ccc3n2)CC1	·	·	·	·	·	16µM*
O=C(CN1CC2CC(C1)[C@H]1CCCC(=O)N1C2)NCc1cc(F)cc(F)c1 (some centres undefined)	·	·	·	·	·	1%
CCOC(=O)c1c(CC(C)C)csc1NC(=O)CCl	?	10µM*	13µM*	-86%	-9%	?
COc1ccc(C(=O)NCC23CCC=C2N(C)C(=O)CC3)cn1 (centres undefined)	·	·	·	·	·	16%
CNC(=S)NNC(=O)CSCc1ccccc1	·	·	·	·	·	-11%
S=c1[nH]nc(-c2n[nH]c3c2CCC3)n1/N=C/c1cccc2ccccc12	·	·	·	·	·	-61%
CCCOc1cccc(C(=O)Nc2cc(-c3nc4ccccc4[nH]3)ccc2C)c1	·	16µM*	16µM*	·	·	-5%
Cc1cc(-c2ccc(S(=O)(=O)Nc3ccc(Cl)cc3C)cc2)on1	·	3.3µM*	4.6µM*	·	·	?
Cn1c(N)c(C(=O)COC(=O)c2ccc(-c3ccccc3)cc2)c(=O)n(C)c1=O	·	?	?	·	23µM*	-12%
Cc1ccc2c(Sc3ccccc3)c(C(=O)NCc3ccccc3F)[nH]c2c1	·	?	9.2µM*	·	·	-15%
O=c1cc(Cc2nnc(SCc3ccccc3)n2-c2ccc(Cl)cc2)[nH]c(=O)[nH]1	1%	29%	-3%	-2%	25%	?
O=c1[nH][nH]c2c1[C@H](CCc1cccc(Cl)c1)O[C@H](CCc1ccccc1)C2	·	18µM*	?	·	·	-9%
O=C1/C(=C/c2cccnc2)SC(=S)N1CC1CCCO1 (centres undefined)	6%	?	-4%	10µM*	11%	-8%
COc1ccc(Br)cc1CNC(=O)c1ccc2nc(C(C)C)oc2c1	·	-22%	0%	·	·	-14%
COc1ccc(N2CCN(C(=O)CN3C(=O)NC4(CCCc5ccccc54)C3=O)CC2)cc1 (centres undefined)	·	16µM*	-8%	·	-10%	?
CCN1CCN(c2oc(-c3cccc(Cl)c3)nc2C#N)CC1	·	·	·	·	·	-29%
COc1cc(OC)cc(C(=O)NC2CCSc3ccccc32)c1 (centres undefined)	17%	23µM*	?	?	-6%	79%
O=C(NNC(=O)c1cccnc1SCc1cccc([N+](=O)[O-])c1)c1cccnc1	-15%	?	0%	8%	?	10%
CCOC(=O)COc1ccc(/C=C2\NC(=S)N(CC)C2=O)cc1	?	-24%	-9%	-25%	9%	-11%
Cc1ccc(-c2nnn(CC(=O)N3N=C(c4cccs4)CC3c3cccs3)n2)cc1 (centres undefined)	·	·	·	·	·	17%
O=C(NC(=S)Nc1ccccc1Br)C1CCCCC1	·	16µM*	18µM*	·	?	?
Cc1ccc(OCc2cc(C(=O)N(C)C3CCCc4ccccc43)no2)cc1C (centres undefined)	·	-71%	?	·	·	-5%
COc1ccc(CN2CCc3nc(C(C)C)nc(-c4ccc(O)cc4)c3CC2)cc1	·	·	·	·	·	-28%
SMILES	VP16 counter	DT40 TDP1 no CPT	DT40 TDP1 CPT	RORg inh	ELG1 repair inh	12-LOX inh
O=C(Nc1ccc(Br)cc1)c1ccc(Br)c(S(=O)(=O)N2CCCCC2)c1	·	18µM*	?	·	·	2%
CCc1ccc(OC2(C)CCN(Cc3ccc(SC)cc3)C2)cc1 (centres undefined)	·	?	?	·	·	-13%
CCOC(=O)C(=O)Nc1c(C(=O)Nc2ccc(C)cc2)oc2ccccc12	·	·	·	·	·	-26%
O=C1CCSC2(C(=O)N(Cc3ccc(F)cc3)c3ccccc32)N1c1cccc(F)c1 (centres undefined)	·	3.7µM*	5.2µM*	·	·	0%
CCOC(=O)c1[nH]c2ccc(OC)cc2c1NC(=O)CN1CCSCC1	0%	-27%	-5%	-1%	?	-12%
COc1ccc(-c2[nH]c3ccccc3c2SCCNC(=O)c2ccc(S(=O)(=O)N(C)C)cc2)cc1	·	2.6µM*	3.3µM*	·	·	-18%
COc1ccc(-c2noc(C3CCCN(C(=O)c4cccc(F)c4)C3)n2)cc1 (centres undefined)	-7%	18µM*	-29%	?	-28%	-6%
COCCNC(=S)NNc1ccccc1[N+](=O)[O-]	11µM*	4%	2%	?	-5%	?
CC1Cc2ccccc2C(CCc2ccccc2)=N1 (centres undefined)	-5%	?	-30%	13µM*	-6%	0%
Cc1ccc(/C=C(/C#N)c2ccc(C(F)(F)F)cn2)s1	·	·	·	·	·	5%
Cc1ccc2c(c1)[C@@H]1CN(C)CC[C@@H]1N2S(=O)(=O)c1ccc([N+](=O)[O-])cc1	-12%	-28%	?	-6%	?	?
COc1ccccc1NC(=O)C(C)OC(=O)c1nn(C)c(=O)c2ccccc12 (centres undefined)	·	·	·	·	·	20%
COc1ccc(/C=N/NC(=O)c2ccccc2OC)cc1COc1ccccc1[N+](=O)[O-]	-22%	29µM*	18µM*	?	13µM*	-26%
COc1ccc(NC(=O)c2cc(CC(C)C)nc3ccccc23)cc1	26%	?	-17%	?	23µM*	-12%
N#Cc1c(Nc2ccccc2)sc(C(=O)c2ccccc2)c1N	3%[0.365 µM]	?	-2%	22%	-27%	141%
Cc1cc2c3c(c1)C(C)CC(C)(C)N3C(=O)C2=O (centres undefined)	4%	?	23µM*	-1%	-11%	1%
Cc1ccc(OS(=O)(=O)c2ccccc2)c(/C=N/N=C2\NC(=O)C(C)S2)c1 (centres undefined)	16µM*	18µM*	?	8.9µM*	2%	-3%
O=C1C(SCCO)=C(SCCO)C(=O)c2ccccc21	0.79µM*	0.16µM*	0.052µM*	0.63µM*	?	?
CC(C)N1C[C@H](O)C[C@H]1c1nnc2n1CCN(C(=O)CCc1ccccc1)CC2	·	·	·	·	·	43%
